Measured values taken from the supplement of paper PMC11732987, “Enantioselective OTUD7B fragment discovery through chemoproteomics screening and high-throughput optimisation” (Communications Chemistry, 2025).

Assays:
Experiment in all cases: log2 ratio of Biotin-Ahx-Ub-VS probe labelling (fragment/DMSO); higher = less target engagement (more negative = stronger competition), active = hit call of the paper (q ≤ 0.05, log2 ratio ≤ -1)
Conditions in all cases: compound concentration: 200 uM; treatment time: 3 h
USP42 = molecular target: T1, USP42 (UniProt Q9H9J4)
T1 sequence (whole entry): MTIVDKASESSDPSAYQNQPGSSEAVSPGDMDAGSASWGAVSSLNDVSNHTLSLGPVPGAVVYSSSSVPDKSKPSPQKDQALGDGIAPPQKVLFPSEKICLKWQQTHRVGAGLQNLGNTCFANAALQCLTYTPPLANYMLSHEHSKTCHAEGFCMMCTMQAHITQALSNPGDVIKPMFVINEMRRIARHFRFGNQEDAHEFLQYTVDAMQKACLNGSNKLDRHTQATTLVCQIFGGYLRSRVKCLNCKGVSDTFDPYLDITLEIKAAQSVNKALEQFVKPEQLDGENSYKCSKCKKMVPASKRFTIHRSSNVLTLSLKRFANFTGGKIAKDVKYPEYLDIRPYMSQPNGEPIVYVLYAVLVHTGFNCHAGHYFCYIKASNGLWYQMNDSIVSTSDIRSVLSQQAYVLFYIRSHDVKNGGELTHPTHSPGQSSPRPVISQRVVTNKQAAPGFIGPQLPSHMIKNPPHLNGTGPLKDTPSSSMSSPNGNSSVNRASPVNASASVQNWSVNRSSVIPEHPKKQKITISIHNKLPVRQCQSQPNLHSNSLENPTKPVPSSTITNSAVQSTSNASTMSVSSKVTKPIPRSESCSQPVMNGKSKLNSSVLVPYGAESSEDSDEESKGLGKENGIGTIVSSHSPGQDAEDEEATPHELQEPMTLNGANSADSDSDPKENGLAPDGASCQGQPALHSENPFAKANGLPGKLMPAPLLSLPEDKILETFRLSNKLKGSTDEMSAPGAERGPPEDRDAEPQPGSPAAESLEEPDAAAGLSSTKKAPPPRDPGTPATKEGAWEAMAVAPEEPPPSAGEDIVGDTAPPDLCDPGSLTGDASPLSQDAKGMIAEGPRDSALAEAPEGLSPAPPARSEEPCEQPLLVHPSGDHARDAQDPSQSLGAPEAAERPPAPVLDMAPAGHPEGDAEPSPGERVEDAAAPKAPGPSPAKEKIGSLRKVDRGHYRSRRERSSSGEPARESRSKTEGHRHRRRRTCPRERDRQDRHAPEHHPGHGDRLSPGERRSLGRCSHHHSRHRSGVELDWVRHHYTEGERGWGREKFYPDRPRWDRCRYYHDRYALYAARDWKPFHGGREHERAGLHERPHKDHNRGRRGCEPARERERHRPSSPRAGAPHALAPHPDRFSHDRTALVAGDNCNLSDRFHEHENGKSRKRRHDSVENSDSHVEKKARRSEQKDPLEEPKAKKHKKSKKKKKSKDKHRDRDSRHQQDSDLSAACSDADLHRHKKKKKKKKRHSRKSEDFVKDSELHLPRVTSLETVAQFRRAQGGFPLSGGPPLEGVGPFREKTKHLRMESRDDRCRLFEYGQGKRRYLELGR
How it was run: (§1)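 HEK293T lysate, 495 µg per sample in Tris/CHAPS/IGEPAL buffer with protease inhibitors, was treated in triplicate with fragment at 200 µM or vehicle for 3 h and then with Biotin-Ahx-Ub-VS at 0.5 µM final for 1 h. Labelled DUBs were NeutrAvidin-enriched, digested with LysC and trypsin, and run by diaPASEF LC-MS/MS. Spectronaut label-free quantities were global-median-normalised, and values are average log2 fragment/vehicle ratios by unpaired t-test on proteins with ≥2 unique peptides.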

USP46 = USP46 (UniProt P62068)
Chain of USP46 (P62068 whole entry): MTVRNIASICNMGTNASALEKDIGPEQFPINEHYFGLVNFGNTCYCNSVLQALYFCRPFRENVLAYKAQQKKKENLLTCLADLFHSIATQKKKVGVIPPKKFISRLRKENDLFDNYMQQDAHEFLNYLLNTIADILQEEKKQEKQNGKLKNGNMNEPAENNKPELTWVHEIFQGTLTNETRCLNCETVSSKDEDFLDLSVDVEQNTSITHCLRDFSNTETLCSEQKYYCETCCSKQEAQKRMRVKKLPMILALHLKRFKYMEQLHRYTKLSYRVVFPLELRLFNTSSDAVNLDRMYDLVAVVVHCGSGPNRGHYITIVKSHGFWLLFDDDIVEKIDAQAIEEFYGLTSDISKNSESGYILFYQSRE
How it was run: as §1

USP47 = molecular target: T2, USP47 (UniProt Q96K76)
T2 sequence (whole entry): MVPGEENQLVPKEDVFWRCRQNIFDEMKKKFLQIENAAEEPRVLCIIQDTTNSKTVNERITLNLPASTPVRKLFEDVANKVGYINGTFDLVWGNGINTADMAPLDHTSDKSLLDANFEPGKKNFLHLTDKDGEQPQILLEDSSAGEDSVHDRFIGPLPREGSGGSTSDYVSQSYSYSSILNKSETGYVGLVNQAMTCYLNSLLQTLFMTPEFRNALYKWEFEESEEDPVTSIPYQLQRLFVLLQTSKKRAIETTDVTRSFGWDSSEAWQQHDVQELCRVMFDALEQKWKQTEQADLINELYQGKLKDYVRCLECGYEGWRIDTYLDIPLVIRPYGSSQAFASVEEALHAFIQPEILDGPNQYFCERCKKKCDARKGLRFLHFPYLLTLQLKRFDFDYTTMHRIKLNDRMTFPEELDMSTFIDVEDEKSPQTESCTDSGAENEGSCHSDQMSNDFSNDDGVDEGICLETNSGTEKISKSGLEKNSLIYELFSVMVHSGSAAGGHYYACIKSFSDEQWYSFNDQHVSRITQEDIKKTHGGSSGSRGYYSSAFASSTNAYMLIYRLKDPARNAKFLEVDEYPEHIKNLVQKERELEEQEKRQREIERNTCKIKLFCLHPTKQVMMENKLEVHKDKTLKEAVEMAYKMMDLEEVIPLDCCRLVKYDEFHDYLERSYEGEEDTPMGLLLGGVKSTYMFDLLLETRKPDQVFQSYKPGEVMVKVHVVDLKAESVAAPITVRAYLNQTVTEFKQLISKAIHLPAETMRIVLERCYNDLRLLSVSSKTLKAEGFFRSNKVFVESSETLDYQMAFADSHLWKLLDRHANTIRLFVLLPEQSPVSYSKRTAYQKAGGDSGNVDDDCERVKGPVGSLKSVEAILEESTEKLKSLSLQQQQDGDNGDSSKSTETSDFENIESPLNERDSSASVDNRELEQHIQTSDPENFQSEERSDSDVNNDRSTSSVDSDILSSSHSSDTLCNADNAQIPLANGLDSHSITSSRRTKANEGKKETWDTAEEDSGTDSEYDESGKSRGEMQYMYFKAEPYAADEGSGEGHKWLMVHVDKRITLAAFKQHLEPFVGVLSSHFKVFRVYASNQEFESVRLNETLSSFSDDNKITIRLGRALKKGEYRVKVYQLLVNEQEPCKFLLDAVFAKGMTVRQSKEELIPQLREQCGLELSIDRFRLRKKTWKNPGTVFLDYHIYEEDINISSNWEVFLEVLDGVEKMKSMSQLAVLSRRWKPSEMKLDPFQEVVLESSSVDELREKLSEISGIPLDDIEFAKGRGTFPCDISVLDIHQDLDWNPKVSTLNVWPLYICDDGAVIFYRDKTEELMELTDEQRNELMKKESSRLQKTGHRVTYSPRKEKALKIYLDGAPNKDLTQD
How it was run: as §1

USP48 = molecular target: T3, USP48 (UniProt Q86UV5)
T3 sequence (whole entry): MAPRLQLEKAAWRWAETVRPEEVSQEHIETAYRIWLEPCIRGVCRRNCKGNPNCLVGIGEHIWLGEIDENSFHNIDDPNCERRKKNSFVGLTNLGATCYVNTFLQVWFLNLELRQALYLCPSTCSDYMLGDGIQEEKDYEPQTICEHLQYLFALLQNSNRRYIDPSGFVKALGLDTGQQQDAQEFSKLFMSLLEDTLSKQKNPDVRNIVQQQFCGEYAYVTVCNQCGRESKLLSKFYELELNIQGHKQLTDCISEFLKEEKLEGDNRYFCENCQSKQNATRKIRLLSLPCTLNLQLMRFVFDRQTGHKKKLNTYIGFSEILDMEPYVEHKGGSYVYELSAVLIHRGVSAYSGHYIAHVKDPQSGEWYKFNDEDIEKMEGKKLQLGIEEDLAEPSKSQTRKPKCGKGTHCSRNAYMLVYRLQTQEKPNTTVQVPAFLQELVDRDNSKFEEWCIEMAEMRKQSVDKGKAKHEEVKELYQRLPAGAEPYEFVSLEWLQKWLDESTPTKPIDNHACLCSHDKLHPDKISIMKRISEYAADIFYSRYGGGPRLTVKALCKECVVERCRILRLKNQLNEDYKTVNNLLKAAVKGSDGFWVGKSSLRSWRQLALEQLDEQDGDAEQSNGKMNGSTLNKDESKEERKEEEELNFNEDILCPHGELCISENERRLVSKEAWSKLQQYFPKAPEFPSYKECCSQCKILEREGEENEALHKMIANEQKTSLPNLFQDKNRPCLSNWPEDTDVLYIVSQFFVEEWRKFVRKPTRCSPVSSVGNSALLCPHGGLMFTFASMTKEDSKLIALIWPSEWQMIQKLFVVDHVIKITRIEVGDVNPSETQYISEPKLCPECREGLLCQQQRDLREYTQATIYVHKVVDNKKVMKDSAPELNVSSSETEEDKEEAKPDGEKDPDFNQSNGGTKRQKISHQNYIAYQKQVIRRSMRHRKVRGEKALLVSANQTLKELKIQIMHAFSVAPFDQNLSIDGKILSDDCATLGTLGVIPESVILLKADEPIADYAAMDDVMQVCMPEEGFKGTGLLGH
How it was run: as §1

USP5 = molecular target: T4, USP5 (UniProt P45974)
T4 sequence (whole entry): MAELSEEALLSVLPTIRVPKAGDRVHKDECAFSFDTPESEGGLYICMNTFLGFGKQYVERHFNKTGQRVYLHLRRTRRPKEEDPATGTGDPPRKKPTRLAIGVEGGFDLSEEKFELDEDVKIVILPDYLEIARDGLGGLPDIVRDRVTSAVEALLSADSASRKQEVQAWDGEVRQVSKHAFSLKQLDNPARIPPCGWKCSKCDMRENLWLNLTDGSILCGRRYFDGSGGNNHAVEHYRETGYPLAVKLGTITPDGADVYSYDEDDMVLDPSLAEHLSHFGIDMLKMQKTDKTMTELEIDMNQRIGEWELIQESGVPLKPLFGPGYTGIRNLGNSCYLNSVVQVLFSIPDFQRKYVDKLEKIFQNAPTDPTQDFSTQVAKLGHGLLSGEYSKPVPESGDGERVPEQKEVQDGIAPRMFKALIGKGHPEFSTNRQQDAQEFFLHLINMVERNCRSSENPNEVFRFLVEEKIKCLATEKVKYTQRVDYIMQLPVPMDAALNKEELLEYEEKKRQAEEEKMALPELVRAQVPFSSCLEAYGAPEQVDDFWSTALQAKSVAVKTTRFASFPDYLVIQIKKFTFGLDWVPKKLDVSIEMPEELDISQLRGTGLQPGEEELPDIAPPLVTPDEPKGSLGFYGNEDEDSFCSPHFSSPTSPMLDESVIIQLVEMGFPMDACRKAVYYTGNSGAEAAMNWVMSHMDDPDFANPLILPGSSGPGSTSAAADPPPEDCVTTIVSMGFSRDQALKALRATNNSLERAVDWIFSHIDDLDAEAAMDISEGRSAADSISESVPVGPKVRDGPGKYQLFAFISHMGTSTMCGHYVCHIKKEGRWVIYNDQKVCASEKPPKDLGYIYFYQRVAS
How it was run: as §1

USP54 = USP54 (UniProt Q70EL1)
Chain of USP54 (Q70EL1 whole entry): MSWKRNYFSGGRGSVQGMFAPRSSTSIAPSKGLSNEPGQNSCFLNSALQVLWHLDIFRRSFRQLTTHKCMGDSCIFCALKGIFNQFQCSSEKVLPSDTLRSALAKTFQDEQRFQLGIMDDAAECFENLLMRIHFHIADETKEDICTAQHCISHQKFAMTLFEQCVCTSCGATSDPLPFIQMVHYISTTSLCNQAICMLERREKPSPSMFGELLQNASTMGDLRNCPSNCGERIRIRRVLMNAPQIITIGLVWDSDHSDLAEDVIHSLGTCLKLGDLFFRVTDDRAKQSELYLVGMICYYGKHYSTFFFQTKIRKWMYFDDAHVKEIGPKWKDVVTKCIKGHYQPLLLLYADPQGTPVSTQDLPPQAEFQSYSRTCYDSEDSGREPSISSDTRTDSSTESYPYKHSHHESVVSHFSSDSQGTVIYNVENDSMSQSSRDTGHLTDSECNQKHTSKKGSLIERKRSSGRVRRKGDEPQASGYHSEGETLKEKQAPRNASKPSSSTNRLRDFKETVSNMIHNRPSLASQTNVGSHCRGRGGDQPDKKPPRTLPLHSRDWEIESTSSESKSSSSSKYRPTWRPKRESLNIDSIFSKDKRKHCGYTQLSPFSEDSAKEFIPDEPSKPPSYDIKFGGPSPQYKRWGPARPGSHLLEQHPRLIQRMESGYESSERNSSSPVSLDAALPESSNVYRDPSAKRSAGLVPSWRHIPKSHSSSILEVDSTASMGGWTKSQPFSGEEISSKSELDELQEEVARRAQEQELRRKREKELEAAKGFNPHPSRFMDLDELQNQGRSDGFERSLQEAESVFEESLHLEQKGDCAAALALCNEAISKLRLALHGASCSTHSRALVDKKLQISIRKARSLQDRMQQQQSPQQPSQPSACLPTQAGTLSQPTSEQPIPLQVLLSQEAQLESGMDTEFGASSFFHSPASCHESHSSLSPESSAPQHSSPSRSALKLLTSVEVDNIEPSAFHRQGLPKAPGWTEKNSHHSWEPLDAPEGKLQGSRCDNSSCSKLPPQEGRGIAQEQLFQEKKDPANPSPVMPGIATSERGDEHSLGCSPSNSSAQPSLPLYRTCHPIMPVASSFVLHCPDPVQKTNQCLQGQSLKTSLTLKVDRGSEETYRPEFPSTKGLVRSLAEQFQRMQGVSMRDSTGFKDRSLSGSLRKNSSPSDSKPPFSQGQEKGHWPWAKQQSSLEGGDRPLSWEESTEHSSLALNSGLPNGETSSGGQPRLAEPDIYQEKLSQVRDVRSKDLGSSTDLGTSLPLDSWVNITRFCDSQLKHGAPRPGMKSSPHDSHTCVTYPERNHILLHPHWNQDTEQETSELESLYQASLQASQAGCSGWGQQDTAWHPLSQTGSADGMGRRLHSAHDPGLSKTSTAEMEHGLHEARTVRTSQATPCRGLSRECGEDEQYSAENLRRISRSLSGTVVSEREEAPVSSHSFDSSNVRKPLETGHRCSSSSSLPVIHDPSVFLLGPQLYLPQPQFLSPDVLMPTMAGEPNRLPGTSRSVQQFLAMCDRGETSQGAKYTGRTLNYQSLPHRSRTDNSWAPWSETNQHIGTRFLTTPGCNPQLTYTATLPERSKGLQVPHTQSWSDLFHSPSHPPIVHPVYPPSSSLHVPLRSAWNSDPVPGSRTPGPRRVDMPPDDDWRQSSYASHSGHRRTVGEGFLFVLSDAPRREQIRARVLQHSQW
How it was run: as §1

USP7 = USP7 (UniProt Q93009)
Chain of USP7 (Q93009 whole entry, looked up): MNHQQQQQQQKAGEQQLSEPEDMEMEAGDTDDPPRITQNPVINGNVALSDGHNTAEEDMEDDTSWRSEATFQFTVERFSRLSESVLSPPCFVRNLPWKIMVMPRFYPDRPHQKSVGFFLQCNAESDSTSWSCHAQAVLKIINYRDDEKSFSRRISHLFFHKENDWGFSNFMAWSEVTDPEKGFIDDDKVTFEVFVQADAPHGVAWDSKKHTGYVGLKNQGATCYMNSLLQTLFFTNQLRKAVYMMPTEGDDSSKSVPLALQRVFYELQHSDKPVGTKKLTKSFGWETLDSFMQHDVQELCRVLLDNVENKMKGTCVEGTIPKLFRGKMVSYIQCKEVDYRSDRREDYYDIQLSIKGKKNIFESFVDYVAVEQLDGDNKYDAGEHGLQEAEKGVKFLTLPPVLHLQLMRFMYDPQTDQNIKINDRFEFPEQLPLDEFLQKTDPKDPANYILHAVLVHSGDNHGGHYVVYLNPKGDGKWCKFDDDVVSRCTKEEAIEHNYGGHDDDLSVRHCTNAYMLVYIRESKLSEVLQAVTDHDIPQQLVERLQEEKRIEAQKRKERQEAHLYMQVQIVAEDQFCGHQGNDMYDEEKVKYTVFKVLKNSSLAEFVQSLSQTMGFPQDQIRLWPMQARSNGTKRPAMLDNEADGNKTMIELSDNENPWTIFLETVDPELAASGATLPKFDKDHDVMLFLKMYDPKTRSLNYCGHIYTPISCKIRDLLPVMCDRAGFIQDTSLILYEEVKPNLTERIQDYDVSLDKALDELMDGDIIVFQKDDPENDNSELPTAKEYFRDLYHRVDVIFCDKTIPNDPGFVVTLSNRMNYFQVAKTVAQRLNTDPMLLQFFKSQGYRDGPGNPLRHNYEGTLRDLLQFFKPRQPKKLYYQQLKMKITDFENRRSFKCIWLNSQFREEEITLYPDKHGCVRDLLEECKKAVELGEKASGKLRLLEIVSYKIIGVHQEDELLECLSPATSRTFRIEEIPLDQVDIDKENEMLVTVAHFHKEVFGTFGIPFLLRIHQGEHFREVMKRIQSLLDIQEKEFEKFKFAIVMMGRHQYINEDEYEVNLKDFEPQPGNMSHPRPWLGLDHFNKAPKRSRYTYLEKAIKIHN
How it was run: as §1

USP8 = molecular target: T5, USP8 (UniProt P40818)
T5 sequence (whole entry): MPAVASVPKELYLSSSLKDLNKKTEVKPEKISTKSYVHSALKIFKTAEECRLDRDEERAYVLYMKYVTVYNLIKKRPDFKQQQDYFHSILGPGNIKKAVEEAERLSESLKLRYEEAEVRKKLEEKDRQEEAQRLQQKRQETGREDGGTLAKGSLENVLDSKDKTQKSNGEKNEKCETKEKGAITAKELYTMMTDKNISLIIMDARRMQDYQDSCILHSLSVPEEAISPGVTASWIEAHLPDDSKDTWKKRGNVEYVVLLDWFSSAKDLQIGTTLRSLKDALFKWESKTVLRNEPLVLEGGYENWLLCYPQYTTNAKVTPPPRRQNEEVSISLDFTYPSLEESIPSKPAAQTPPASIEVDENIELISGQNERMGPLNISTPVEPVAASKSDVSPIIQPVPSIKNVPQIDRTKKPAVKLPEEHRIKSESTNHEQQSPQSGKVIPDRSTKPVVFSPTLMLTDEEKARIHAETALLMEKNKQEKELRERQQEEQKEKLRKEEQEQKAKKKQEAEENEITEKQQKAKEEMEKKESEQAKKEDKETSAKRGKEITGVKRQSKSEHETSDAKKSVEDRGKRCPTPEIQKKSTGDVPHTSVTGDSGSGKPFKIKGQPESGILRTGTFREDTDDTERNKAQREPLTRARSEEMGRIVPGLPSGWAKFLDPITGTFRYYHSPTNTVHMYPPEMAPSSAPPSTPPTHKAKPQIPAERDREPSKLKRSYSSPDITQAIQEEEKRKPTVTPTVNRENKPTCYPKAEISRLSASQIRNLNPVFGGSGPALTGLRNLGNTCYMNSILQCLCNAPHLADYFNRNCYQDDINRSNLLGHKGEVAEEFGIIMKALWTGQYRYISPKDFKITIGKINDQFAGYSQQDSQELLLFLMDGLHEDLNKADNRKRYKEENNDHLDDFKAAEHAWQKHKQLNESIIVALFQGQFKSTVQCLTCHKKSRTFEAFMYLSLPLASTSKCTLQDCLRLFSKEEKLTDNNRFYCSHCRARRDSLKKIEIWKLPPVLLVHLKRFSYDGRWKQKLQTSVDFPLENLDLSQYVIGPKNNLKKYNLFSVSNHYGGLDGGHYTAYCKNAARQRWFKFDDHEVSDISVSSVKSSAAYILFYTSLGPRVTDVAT
How it was run: as §1

USP9X = USP9X (UniProt Q93008)
How it was run: as §1

UniProt O00487 = molecular target: UniProt O00487
Chain of UniProt O00487 (O00487 whole entry): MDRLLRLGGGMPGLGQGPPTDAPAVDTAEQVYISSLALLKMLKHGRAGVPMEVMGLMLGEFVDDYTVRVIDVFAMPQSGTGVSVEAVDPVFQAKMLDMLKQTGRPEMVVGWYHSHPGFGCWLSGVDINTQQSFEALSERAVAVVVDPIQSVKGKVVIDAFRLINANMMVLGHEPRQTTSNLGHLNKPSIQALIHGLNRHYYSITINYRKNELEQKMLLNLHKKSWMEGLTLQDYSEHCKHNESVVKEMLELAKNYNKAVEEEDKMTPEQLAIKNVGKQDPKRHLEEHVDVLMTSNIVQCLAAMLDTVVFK
How it was run: as §1

Measured: log2 ratio of Biotin-Ahx-Ub-VS probe labelling

O=C(CCl)NC1CCC2(CC1)OCCO2
inactive: USP42 -0.0532 | USP46 -0.121 | USP47 0.154 | USP48 -0.263 | USP5 -0.0178 | USP54 0.457 | USP7 -0.157 | USP8 -0.255 | USP9X -0.361 | UniProt O00487 -0.145
